The entries come from a sample that favours hits as a whole.
Tb PFK block – blocks T. brucei phosphofructokinase; AID 485367; T. brucei PFK, ADP-Glo luminescence; O15648; hit rate 0.17% among 330,000; Potency, µM (series often up to 57.5 µM), inactives show at the top dose activity, negative = inhibition, hits mostly inhibitors;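 note: potency is the fitted concentration of half-maximal effect; 0% = uninhibited 1x PFK enzyme wells and -100% = no-enzyme wells; nearly all actives have a fitted effect of over 60% in size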
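Luminescent ADP detection (ADP-Glo, two-step: ATP depletion then ADP-to-ATP conversion for luciferase) reported PFK activity after 45 min room-temperature reaction of 1.25 nM enzyme with 0.5 mM F6P and 0.1 mM ATP at pH 8.0.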
Pin1 inh – inhibitors of human Pin1 | Q13526 | Pin1 FP peptide displacement, HiFluor488, 10 min | Potency, µM (highest dose often 115 µM), inactives show top-dose activity, negative = inhibition, most hits filed as inhibitors | hit rate 0.009% among 390,000 | AID 504891; active = well fitted inhibition curve with a large enough effect in the polarisation, with a control signal flat, not every such curve was filed as active; inconclusive = small, poorly fitted or top-dose-only effect, or effect the other way, or a change in a side signal; inactive = no such curve, though single readings can be large or run the other way; the % refers to the polarisation; note: potency is the fitted concentration of half-maximal effect
Target sequence (Q13526 whole entry, looked up): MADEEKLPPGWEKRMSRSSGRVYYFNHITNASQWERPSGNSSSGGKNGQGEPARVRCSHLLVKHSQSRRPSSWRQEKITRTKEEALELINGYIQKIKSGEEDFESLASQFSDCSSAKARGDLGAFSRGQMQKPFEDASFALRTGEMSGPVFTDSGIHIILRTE
PI4K2A block – blocks human PI4K2A kinase activity; Q9BTU6; purified PI4K2A, ADP-Glo luminescence, 1 h; active compounds read low; activity change, negative = inhibition, % at 76.9 µM; hit rate 0.13% among 420,000; AID 1346378; in the data active = activity change below about -50%; inconclusive = mostly about -30% to -49%;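 note: -100% = wells without enzyme as full effect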
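In this quantitative HTS, ADP production by PI4K2A was quantified luminescently after 1 h at ambient temperature; 100 microM adenosine served as plate-quality control.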
Tb PGK inh – T. brucei PGK inhibition | PGK/GAPDH coupled, Kinase-Glo luminescence, 60 min | P07378 | Potency, µM (top dose mostly 57.5 µM), for inactives: at the top dose activity change, negative = inhibition, hits mostly inhibitors | hit rate 0.043% among 380,000; note: potency is the fitted concentration of half-maximal effect; nearly all actives have a fitted effect of over 60% in size
Target sequence (P07378 whole entry, looked up): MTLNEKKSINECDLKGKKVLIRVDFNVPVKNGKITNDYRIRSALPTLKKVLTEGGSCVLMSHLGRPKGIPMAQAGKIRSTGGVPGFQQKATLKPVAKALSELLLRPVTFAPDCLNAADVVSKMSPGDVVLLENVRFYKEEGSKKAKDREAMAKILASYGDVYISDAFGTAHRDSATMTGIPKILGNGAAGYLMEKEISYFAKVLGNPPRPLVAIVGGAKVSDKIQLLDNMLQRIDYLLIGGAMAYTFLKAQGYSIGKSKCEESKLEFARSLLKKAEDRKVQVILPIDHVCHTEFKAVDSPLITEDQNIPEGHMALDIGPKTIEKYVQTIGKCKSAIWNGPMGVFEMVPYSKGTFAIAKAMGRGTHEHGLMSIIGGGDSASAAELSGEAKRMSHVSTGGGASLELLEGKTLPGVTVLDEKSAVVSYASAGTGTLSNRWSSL
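Luminescent ATP detection (Kinase-Glo Plus) follows a 60-minute room-temperature incubation, with wells lacking PGK as controls. Buffer: 100 mM TEA (pH 7.6), 5 mM MgCl2, 0.01% Tween-20. Coupling enzyme GAPDH (100 nM final) supplies unstable 1,3-BPG in-well.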
PI5P4K alpha inh – PI5P4K alpha (human) kinase inhibition. PI5P4Kalpha enzyme, ADP-Glo luminescence, 60 min; active compounds read low. max response, %. hit rate 1.2% among 330,000; active = max response of -50% or lower; inconclusive = between -30% and -50%; inactive = -30% or higher; note: value at the top dose of about 77 µM
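Controls without substrate or without enzyme flank wells where PI5P4Kalpha converts substrate using 5 microM ATP (final). Incubation lasts 60 minutes at room temperature; ADP formed is read by ADP-Glo luminescence.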
ADP-Glo counter – interferes with ADP-Glo detection without enzyme present. 1,100 tested, under 10 active. AID 743285. shares compounds with PI5P4K alpha inh. ADP-Glo detection counter-screen, luciferase luminescence, no enzyme. Potency, µM (titrated, usually from 76.9 µM), without a hit: at the top dose activity change, negative = inhibition, hits mostly inhibitors
Numbers without * were called inactive; i = inactive; ? = inconclusive; nt = not tested or not shown; [ ] = remark or other dose. Unless noted, calls come from the whole dose curve; as a rule, active = well fitted curve in the direction sought with a large enough effect; inconclusive = small, poorly fitted or top-dose-only effect, or another doubt; inactive = no such curve, though single readings can be large; an effect the other way counts as inactive or inconclusive. Unless noted, % is set by controls: 0 for no effect and ±100 for the full control effect.

SMILES | Tb PFK block | Pin1 inh | PI4K2A block | Tb PGK inh | PI5P4K alpha inh | ADP-Glo counter
CCn1c(NCc2ccc(N(C)C)cc2)nc2ccccc21 | -16.1% | -6.5% | -1.3 | -1.0% | nt | nt
CC(C)(C)NC(=O)C(c1ccc(C#N)cc1)n1c(=O)c(-c2ccco2)nc2ccccc21 (stereo not given) | nt | nt | -13.9 | nt | -56.8* | 2.1%
O=C1NC(c2cccs2)Nc2ccccc21 (stereo not given) | 2.2% | 1.4% | -1.1 | 5.2% | -58.0* | 1.9%
Cc1cc(NC(=O)CCCn2cc([N+](=O)[O-])cn2)n(Cc2ccc(F)cc2)n1 | -1.2% | ? | -3.0 | -8.3% | -68.5* | -11.7%
COc1cc(-c2c(C#N)c(N)nc3c2CCCC3)ccc1O | -1.4% | -1.8% | 4.1 | 5.4% | ? | nt
COc1cc(C(=O)Nc2scc(-c3ccc(Br)cc3)c2C(=O)O)cc(OC)c1OC | 1.7% | -18.5% | -3.4 | i | -97.8* | 1.7%
CC1(C)CCC(C)(C)c2cc([S+](=O)([O-])N3CCN([S+](=O)([O-])c4c(F)cccc4F)CC3)ccc21 | nt | 10.7% | nt | nt | nt | nt
O=C(NC1CCCC1)C(c1ccncc1)N(C(=O)c1csnn1)c1ccccc1F (stereo not given) | 5.3% | -15.0% | -0.6 | -2.1% | -51.6* | 9.7%
COc1cc(/C=C2\SC(=O)N(CC(=O)Nc3ccccc3F)C2=O)cc(Cl)c1O | -1.9% | 21.5% | 4.4 | ? | ? | nt
O=C(O)c1ccc2c(=O)[nH]c(CN3CCOCC3)nc2c1 | 0.1% | -8.7% | 3.3 | 9.9% | ? | nt
Cc1ccc(N2CCN(S(=O)(=O)c3ccc4c(c3)CC(=O)N4)CC2)cc1 | nt | 21.3%[230 µM] | nt | nt | nt | nt
CCOc1ccccc1-c1n[nH]c(=S)o1 | -1.0% | -7.5% | -5.9 | -8.8% | nt | nt
CCOC(=O)CCc1cc(F)c(S(=O)(=O)N2CCN(S(=O)(=O)c3ccc4c(c3)OCCO4)CC2)cc1F | nt | 2.3% | nt | nt | nt | nt
O=c1c2c3c(sc2[nH]c(=S)n1Cc1ccco1)CCC3 | -14.4% | ? | -11.0 | -9.1% | -58.6* | -7.8%
O=C(O)c1ccc(N/N=C/c2cc3c(cc2[N+](=O)[O-])OCO3)cc1 | 6.2% | -18.2% | -8.3 | -9.0% | -6.4 | nt
C#CCNC(=O)C[C@H]1C[C@@]2(C(=O)OC)C(=C[C@H](C(C)C)O[C@@H]2C2CC2)N(CCc2ccc(OC)c(OC)c2)C1=O | nt | nt | -0.4 | nt | nt | nt
N#Cc1c(Cl)cccc1Oc1ccc([S+](=O)([O-])N2CCN([S+](=O)([O-])c3c(F)cccc3F)CC2)cc1 | nt | 18.3% | nt | nt | nt | nt
Cc1ccnc(NS(=O)(=O)c2ccc(NC(=O)Cc3ccc(F)cc3)cc2)n1 | -25.8% | 4.8% | -1.4 | -1.9% | 0.4 | nt
O=C(O)c1ccc2c(=O)[nH]c(CCl)nc2c1 | 7.3% | -11.0% | -6.5 | -0.2% | -59.1* | 2.8%
Cc1ccc(-n2c(SCC(=O)Nc3cccc4ccccc34)nnc2-c2cccs2)cc1 | nt | nt | -0.6 | nt | nt | nt
Cc1ccc(S(=O)(=O)/N=C2/C=C(Sc3ncn[nH]3)C(=O)c3ccccc32)c(C)c1 | -14.1% | nt | nt | nt | nt | nt
O=S1(=O)c2ccc(N3CC[C@H](O)C3)cc2OCCCN1C1CC1 | nt | nt | -1.9 | nt | nt | nt
Cc1ccc(-n2c(SCC(=O)Nc3ccc4c5c(cccc35)CC4)nc(O)cc2=O)cc1 | 2.2% | 4.2% | -1.6 | -4.0% | -50.7* | -0.2%
Nc1cc(-c2ccncc2)c[nH]c1=O | ? | ? | -54.9* | -1.2% | -55.9* | 3.6%
COc1cc(/C=C2\C(=N)N3N=C(S(=O)(=O)CC(C)C)SC3=NC2=O)ccc1OC(=O)c1ccco1 | 3.7% | nt | nt | nt | nt | nt
SMILES | Tb PFK block | Pin1 inh | PI4K2A block | Tb PGK inh | PI5P4K alpha inh | ADP-Glo counter
CCn1c(SCc2nc3sc(C(=O)O)c(C)c3c(=O)[nH]2)nc2ccccc21 | 5.8% | ? | -5.7 | 20µM* | -63.7* | 1.0%
CC1(C(=O)NS(=O)(=O)C2CC2)CCN(C(=O)c2ccccc2F)C1 (stereo not given) | nt | nt | 5.3 | nt | -78.5* | -0.1%
CCOc1ccc(NC(=O)CSc2nc(N)c(-c3ccccc3)c(=O)[nH]2)cc1 | -1.1% | -4.2% | 3.2 | -10.2% | -10.7 | nt
O=C(Cc1ccc(Cl)cc1Cl)Nc1cccc(S(=O)(=O)Nc2ccccc2F)c1 | ? | 0.0% | -3.9 | -0.1% | -50.8* | -1.7%
OC(c1ccc(Cl)c(F)c1)c1ncc(-c2ccc(Oc3ccccc3)cc2)[nH]1 (stereo not given) | nt | nt | -0.1 | nt | -56.6* | -4.9%
O=C(CCS(=O)(=O)c1ccc(Br)cc1)NCc1ccc(F)cc1 | 23.9µM* | -2.6% | -7.6 | ? | ? | -2.6%
COc1cc(F)c(S(=O)(=O)N2CCN(S(=O)(=O)c3ccc4c(c3)OCCO4)CC2)c(F)c1 | nt | 6.8% | nt | nt | nt | nt
CCOC(=O)[C@@]12CCCC3=C1N(CCC3)C(=O)[C@H]2CC(=O)NCc1ccc(OC)c(OC)c1 | nt | nt | -8.1 | nt | nt | nt
COc1ccc2nc(Nc3sc4c(c3C(N)=O)CCCC4)sc2c1 | 0.0% | 39.6% | -4.4 | -6.3% | -70.4* | 0.9%
NC(=O)COC(=O)c1ccc(S(=O)(=O)NCc2ccco2)cc1 | -14.4% | -2.3% | -7.1 | -28.7% | -11.5 | nt
COc1cc(OC)c(C2CC(=O)N3CN(c4ccc(C)cc4)CSC3=C2C#N)cc1OC (stereo not given) | -11.7% | -7.9% | -3.5 | 2.6% | -76.5* | -4.9%
CCCCn1c(O)c(/C=C/C=C/C=Nc2ccccc2)sc1=S | 0.4% | 27.7% | -5.6 | -9.2% | ? | nt
O=C(c1cc2nc(C3CC3)cc(C(F)F)n2n1)N1CCOCC1 | -22.1% | 0.2% | -3.3 | -7.1% | -62.7* | -12.4%
COc1ccc(Cn2c(C)nc3c(c2=O)c2nc4ccccc4nc2n3Cc2ccco2)cc1 | nt | 79.0% | -0.8 | ? | -58.6* | 0.9%
CC1=CC(=O)C(C(C)C)=C/C1=N\OS(=O)(=O)c1ccccc1 | nt | nt | -4.1 | nt | nt | nt
CCOc1ccc2nc(N3CCCCCC3)sc2c1 | 0.8% | 1.4% | -1.7 | -0.1% | nt | nt
Oc1ccc(Cl)cc1/C=N/c1nccs1 | 1.8% | 1.8% | 3.8 | i | nt | nt
O=C(O)c1ccc([N+](=O)[O-])cc1-c1cc([N+](=O)[O-])ccc1C(=O)O | nt | -3.3% | -0.9 | -4.7% | -0.9 | nt
COc1cc(/C=C/C(=O)O)cc(S(=O)(=O)N(C)CCO)c1OC | -1.4% | 3.9% | -3.0 | -0.2% | -7.9 | nt
Cc1ccc(OCC(=O)c2cc(C)c(C)cc2C)c([N+](=O)[O-])n1 | -12.8% | 2.4% | -2.7 | i | -24.4 | nt
O=C(Nc1ccc2c(c1)OCCO2)c1ccccc1F | -10.2% | -5.3% | -21.1 | -22.6% | -52.1* | -24.1%
Cc1oc(-c2ccc(Cl)cc2)cc1-c1nn2c(-c3ccoc3C)nnc2s1 | ? | 16.8% | -12.0 | -13.0% | -64.8* | -0.1%
COC(=O)CSc1nc(C)cc(C)n1 | -3.1% | 5.3% | -1.7 | i | -67.3* | -6.9%

High-throughput results deposited in PubChem by National Center for Advancing Translational Sciences (NCATS).
